Consider 17 compounds from PubChem BioAssay (EPA / NIEHS).

Several values for one entry are separate records, joined by “and”; a condition that tells them apart may be missing. Equal entries are not always repeated. More than one record can exist for a structure, and the calls need not agree. Activity calls are given as the source filed them. Rule for the calls: active = hit-call score of the fitted dose curve at least 0.9, where 1 is the maximum; inactive = score below 0.9.

Common to all, as to details: mRNA level, 48 h; actives raise or lower the signal
Read-out in assay [1]: Pro-epidermal growth factor (Homo sapiens) (UniProt P01133)
The experiment in a line: LTEA_HepaRG_EGF: Life Technologies and Expression Analysis (LTEA) Assay for Epidermal growth factor (EGF) using HepaRG (AID 2283489). In outline:
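qRT-PCR readout of EGF transcript after 48 h chemical exposure of HepaRG cells; eight concentrations from 100 uM down in half-log steps, duplicate wells, 0.5% DMSO vehicle. Bidirectional curve fitting against DMSO baseline.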

Read-out in assay [2]: Early growth response protein 1 (EGR1) transcription factor, EGR1 (gene 1958)
Put plainly: LTEA_HepaRG_EGR1: Life Technologies and Expression Analysis (LTEA) Assay for Early growth response protein 1 (EGR1) transcription factor using HepaRG (AID 2283490). The gist of the method: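 Differentiated HepaRG cells in serum-free induction medium exposed 48 hours, duplicate, to 8 half-log concentrations up to 100 uM in 0.5% DMSO. EGR1 mRNA measured by TaqMan qRT-PCR, normalized to ACTB, GAPDH, POLR2A; bidirectional fit versus DMSO.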

Read-out in assay [3]: Ezrin (EZR), EZR (gene 7430)
Put plainly: LTEA_HepaRG_EZR: Life Technologies and Expression Analysis (LTEA) Assay for Ezrin (EZR) using HepaRG (AID 2283491). In outline: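 EZR transcript levels came from Fluidigm qRT-PCR and were normalized to three housekeeping genes after 48 h chemical exposure of HepaRG cells. Dosing used an 8-point half-log series with a 100 uM top concentration in 0.5% DMSO, tested in duplicate; both directions were fitted versus vehicle.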

Read-out in assay [4]: Cytochrome P450 3A7 (Homo sapiens) (UniProt P24462)
The experiment in a line: LTEA_HepaRG_CYP3A7: Life Technologies and Expression Analysis (LTEA) Assay for CYP3A7 using HepaRG (AID 2283492). In outline:
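CYP3A7 transcript levels were read by TaqMan qRT-PCR on Fluidigm arrays after 48 h chemical exposure of human HepaRG cells, with housekeeping-gene normalisation. Eight half-log concentrations up to 100 uM in 0.5% DMSO were tested in duplicate.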

Read-out in another assay: CYP3A5 (gene 1577)
The experiment in a line: LTEA_HepaRG_CYP3A5: Life Technologies and Expression Analysis (LTEA) Assay for CYP3A5 using HepaRG (AID 2283493). In outline:
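mRNA induction or loss of CYP3A5 assessed in HepaRG after 48 h dosing, 100 uM top concentration, duplicate wells; TaqMan qRT-PCR with ACTB, GAPDH, POLR2A normalization; 0.5% DMSO as negative control.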

Read-out in assay [5]: Fatty Acid-Binding Protein 1 (FABP1), FABP1 (gene 2168)
The experiment in a line: LTEA_HepaRG_FABP1: Life Technologies and Expression Analysis (LTEA) Assay for Fatty Acid-Binding Protein 1 (FABP1) using HepaRG (AID 2283494). In outline:
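Differentiated human HepaRG cells exposed 48 h in serum-free induction medium to eight half-log concentrations up to 100 uM (0.5% DMSO), duplicate. FABP1 mRNA by qRT-PCR, normalised to ACTB, GAPDH, POLR2A; bidirectional fitting against DMSO.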

Read-out in assay [6]: Cytochrome P450 4A22 (Homo sapiens) (UniProt Q5TCH4)
The experiment in a line: LTEA_HepaRG_CYP4A22: Life Technologies and Expression Analysis (LTEA) Assay for Cytochrome P450 4A22 (CYP4A22) using HepaRG (AID 2283495). In outline: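 HepaRG, 48 h post-plating -> serum-free induction medium; dosed 48 h, duplicate, 8 conc. (100 uM top, half-log), 0.5% DMSO. Readout: CYP4A22 mRNA by qRT-PCR, ACTB/GAPDH/POLR2A normalization; gain/loss fit relative to DMSO.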

Read-out in assay [7]: Cytochrome P450 7A1 (Homo sapiens) (UniProt P22680)
Put plainly: LTEA_HepaRG_CYP7A1: Life Technologies and Expression Analysis (LTEA) Assay for Cytochrome P450 7A1 (CYP7A1) using HepaRG (AID 2283496). In outline: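 Gene expression endpoint in human HepaRG liver cells treated for 48 h with test chemicals (up to 100 uM, 0.5% DMSO). Values come from bidirectional concentration-response fitting versus DMSO.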

Read-out in assay [8]: Glutathione S-Transferase (GSTA2), GSTA2 (gene 2939)
The experiment in a line: LTEA_HepaRG_GSTA2: Life Technologies and Expression Analysis (LTEA) Assay for Glutathione S-Transferase (GSTA2) using HepaRG (AID 2283497). In outline:
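Differentiated human HepaRG cells were exposed in duplicate for 48 h in serum-free induction medium, 8 points from 100 uM top in half-log steps, 0.5% DMSO. GSTA2 mRNA was measured by TaqMan qRT-PCR, normalized to ACTB, GAPDH and POLR2A; bidirectional fit versus DMSO.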

Read-out in assay [9]: Glutamate-cysteine ligase catalytic (GCLC), GCLC (gene 2729)
The experiment in a line: LTEA_HepaRG_GCLC: Life Technologies and Expression Analysis (LTEA) Assay for Glutamate-cysteine ligase catalytic (GCLC) using HepaRG (AID 2283498). The gist of the method:
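Differentiated HepaRG cells exposed 48 h in serum-free induction medium, eight-point half-log series topping at 100 uM in 0.5% DMSO, duplicates. GCLC mRNA by qRT-PCR normalized to ACTB, GAPDH and POLR2A, fitted bidirectionally versus DMSO.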

Chain of Cytochrome P450 3A7 (Homo sapiens) (P24462 whole entry, looked up): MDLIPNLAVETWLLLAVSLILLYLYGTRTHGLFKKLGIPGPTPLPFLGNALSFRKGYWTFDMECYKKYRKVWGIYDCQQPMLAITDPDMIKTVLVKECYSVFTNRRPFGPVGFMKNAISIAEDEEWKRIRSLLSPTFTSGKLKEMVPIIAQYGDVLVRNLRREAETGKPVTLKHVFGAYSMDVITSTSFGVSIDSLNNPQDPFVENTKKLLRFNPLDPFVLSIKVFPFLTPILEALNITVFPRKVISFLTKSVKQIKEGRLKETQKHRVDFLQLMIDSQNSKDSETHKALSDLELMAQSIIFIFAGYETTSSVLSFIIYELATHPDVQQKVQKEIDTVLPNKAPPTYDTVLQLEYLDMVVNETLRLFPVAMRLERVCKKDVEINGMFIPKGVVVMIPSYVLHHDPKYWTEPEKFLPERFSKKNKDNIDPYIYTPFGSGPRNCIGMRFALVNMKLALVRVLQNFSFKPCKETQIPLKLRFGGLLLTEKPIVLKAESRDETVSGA

As for `Oc1ccc(C(c2ccc(O)cc2)C(Cl)(Cl)Cl)cc1`, the result in [1], in assay [6] and in assay [7] was inactive. Also, the half-maximal activity concentration (AC50) was 77.7 µM (active) in [2]; 80.9 µM (active) in assay [3]; 79.8 µM (active) in assay [4]; 70.7 µM (active) with CYP3A5 (gene 1577); 94.3 µM (active) in assay [5]; 78.2 µM (active) in [8]. The AC50 in [9] was 77.2 µM (active).
As to `S=C(S)NCCNC(=S)S.[Mn+2].[S-]C([S-])=NCCN=C([S-])[S-].[Zn+2]`, the half-maximal activity concentration (AC50) in assay [1] is 2.3 µM (active) and 673 nM (active); in assay [2], 3.58 µM (active) and 2.44 µM (active) and 4.53 µM (active); in [4], 947 nM (active) and 1.22 µM (active) and 1.41 µM (active); with CYP3A5 (gene 1577) it was 1.94 µM (active) and 1.32 µM (active) and 700 nM (active); in assay [5], 1.18 µM (active) and 1.26 µM (active) and 1.71 µM (active); in assay [6] it was 1.38 µM (active) and 1.35 µM (active). Besides, the half-maximal activity concentration (AC50) in assay [7] is 1.57 µM (active) and 1.44 µM (active) and 1.47 µM (active); in assay [8] it was 890 nM (active) and 1.14 µM (active) and 997 nM (active). In addition, the compound was classed as inactive in [1], in [3] and in assay [9].
Take `Cc1nn(C)c(Oc2ccccc2)c1C=NOCc1ccc(C(=O)OC(C)(C)C)cc1`: the outcome in [1] and in assay [9] was inactive. The half-maximal activity concentration (AC50) was 1.22 µM (active) in assay [2]; 3.29 µM (active) in assay [3]; 1.37 µM (active) in assay [4]; 9.26 µM (active) with CYP3A5 (gene 1577); 7.21 µM (active) in [5]; 2.91 µM (active) in assay [6]. The AC50 in assay [7] is 34.7 µM (active); in assay [8], 30.4 µM (active).
Turning to `N#CSCSc1nc2ccccc2s1`, the result (in assay [1]; in assay [2]; in assay [3]; in the assay with CYP3A5 (gene 1577); in assay [7]; in assay [9]) was inactive. Also, the AC50 in assay [4] was 64.3 µM (active); in assay [5] it was 88.5 µM (active); in assay [6], 90.5 µM (active); in assay [8], 86 µM (active).
As to `CCCCCOC(=O)COc1cc(N2C(=O)C3=C(CCCC3)C2=O)c(F)cc1Cl`, the outcome (in [1]; in assay [2]; in assay [3]; in [4]; in the assay with CYP3A5 (gene 1577); in assay [5]) was inactive. Also, the compound was classed as inactive in [6], in assay [7], in assay [8] and in [9].
As for `CCOC(=O)COc1cc(-n2ncc(C(F)(F)F)c(C)c2=O)c(F)cc1Cl`, the compound was classed as inactive (in assay [1]; in assay [2]; in assay [3]; with CYP3A5 (gene 1577); in [5]; in [6]). Besides, the compound was called inactive in assay [7], in [8] and in assay [9]. Besides, the half-maximal activity concentration (AC50) in assay [4] is 28.9 µM (active).
For the compound `CCCOC(=O)c1ccc(C(=O)OCCC)nc1`, the outcome (in assay [1]; in assay [2]; in assay [3]; in [4]; with CYP3A5 (gene 1577); in assay [5]) was inactive. For the same compound, the call in assay [6], in assay [7], in assay [8] and in [9] was inactive.
Regarding `CCCCC(CC)CN1C(=O)C2C3C=CC(C3)C2C1=O` (stereo unspecified), the compound was called inactive (in [1]; in [2]; in assay [3]; in the assay with CYP3A5 (gene 1577); in assay [9]). For the same compound, the concentration at half-maximal activity (AC50) in assay [4] was 85.7 µM (active); in assay [5], 72.5 µM (active); in [6] it was 62.5 µM (active); in assay [7], 73.6 µM (active); in assay [8], 79.5 µM (active).
For the compound `COC(=O)c1ccccc1C(=O)O`, the result (in assay [1]; in assay [2]; in assay [3]; in assay [4]; with CYP3A5 (gene 1577); in assay [5]) was inactive. In addition, the compound was classed as inactive in assay [6], in [7], in [8] and in assay [9].
Consider `CC1(C)C(C=C(Cl)Cl)C1C(=O)OCc1cccc(Oc2ccccc2)c1` (stereo unspecified), for which the compound was called inactive (in [1]; in [2]; in assay [3]; with CYP3A5 (gene 1577); in [5]; in assay [6]). Further, the compound was classed as inactive in [7], in assay [8] and in assay [9]. Besides, the half-maximal activity concentration (AC50) in assay [4] was 18.3 µM (active).
On to `CN(C)C(=O)Nc1ccc(Cl)c(Cl)c1`, for which the call (in assay [1]; in assay [2]; in assay [3]; in assay [4]; with CYP3A5 (gene 1577); in [6]) was inactive. Further, the half-maximal activity concentration (AC50) in assay [5] is 50 µM (active); in assay [7], 6.86 µM (active); in assay [8], 50 µM (active); in assay [9] it was 35.8 µM (active).
Turning to `CCCCOCCOCCOCc1cc2c(cc1CCC)OCO2`, the call (in assay [1]; in assay [2]; in [3]; with CYP3A5 (gene 1577); in [5]; in assay [6]) was inactive. Besides, the result in assay [7], in assay [8] and in [9] was inactive.
In the case of `CC(C)CCCCCCc1ccc(O)cc1`, the outcome (in assay [1]; in assay [2]; in [3]; in [4]; with CYP3A5 (gene 1577); in assay [5]) was inactive. Further, the compound was called inactive in assay [6], in [7], in assay [8] and in assay [9].
As for `C=CCOC(Cn1ccnc1)c1ccc(Cl)cc1Cl` (stereo unspecified), the AC50 in assay [1] is 85 µM (active); with CYP3A5 (gene 1577) it was 79.6 µM (active); in [5], 28.6 µM (active); in assay [6], 18.6 µM (active); in [7], 35.3 µM (active); in assay [9], 88.7 µM (active). Moreover, the result in assay [2] and in [3] was inactive.
As for `CCOC(=O)C(C)Oc1ccc(Oc2nc3ccc(Cl)cc3o2)cc1` (stereo unspecified), the outcome (in assay [1]; in assay [2]; in [3]; in assay [4]; in the assay with CYP3A5 (gene 1577); in assay [5]) was inactive. The result in assay [6] and in assay [9] was inactive. Besides, the half-maximal activity concentration (AC50) in [7] was 19.9 µM (active); in assay [8] it was 38.3 µM (active).
Take `O=C(Nc1ccc([N+](=O)[O-])cc1Cl)c1cc(Cl)ccc1O`: the AC50 in [1] is 12.1 µM (active); in assay [2], 1.76 µM (active); with CYP3A5 (gene 1577), 7.24 µM (active); in assay [5], 2.25 µM (active); in assay [6] it was 14.2 µM (active); in assay [7], 13.6 µM (active). The values for the AC50 in assay [8] and in assay [9] were 2.84 µM (active) and 4.26 µM (active), respectively. Besides, the result in [3] was inactive.
Regarding `c1ccc2[nH]c(-c3cscn3)nc2c1`, the compound was called inactive (in assay [1]; in assay [2]; in assay [3]; in the assay with CYP3A5 (gene 1577); in [5]; in assay [6]). The result in assay [7] and in assay [8] was inactive. For the same compound, in assay [9], the AC50 is 50 µM (active).
